Results taken from PubChem BioAssay AID588342 (National Center for Advancing Translational Sciences (NCATS), 2011).
Screen size: about 360,000 compounds; about 25,000 (6.9%) were called active. About 9% were inconclusive and are not listed. The sample as a whole holds a higher share of actives than the screen did. A number with no mark means an inactive call. Calls follow the shape of the dose curve; as a rule, active = well fitted inhibition curve with a large enough effect; inconclusive = small, poorly fitted or top-dose-only effect; inactive = flat fitted curve, though single readings scatter.

target: Luciferin 4-monooxygenase (Photinus pyralis) (UniProt P08659); experiment: qHTS profiling assay for firefly luciferase inhibitor/activator using purifed enzyme and Km concentrations of substrates (counterscreen for miR-21 project); conditions: purified FLuc, luminescence inhibition; series mostly up to 57.5 µM; activity change, negative = inhibition: at the top concentration; also: nearly all actives have a fitted effect of over 55% in size;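 as to activity change, negative = inhibition: plate controls were vehicle for no effect and reference inhibitor for full effect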
In short: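 Purified P. pyralis luciferase, 10 nM final, with Km-level 10 uM D-luciferin and 10 uM ATP in 50 mM Tris acetate pH 7.5, 10 mM Mg acetate, 0.01% Tween-20, 0.05% BSA; 6-point qHTS titration about 60 µM downward; luminescence read.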
Potency is read from the fitted curve at half-maximal effect.

Sequence of Luciferin 4-monooxygenase (Photinus pyralis) (P08659 whole entry, looked up): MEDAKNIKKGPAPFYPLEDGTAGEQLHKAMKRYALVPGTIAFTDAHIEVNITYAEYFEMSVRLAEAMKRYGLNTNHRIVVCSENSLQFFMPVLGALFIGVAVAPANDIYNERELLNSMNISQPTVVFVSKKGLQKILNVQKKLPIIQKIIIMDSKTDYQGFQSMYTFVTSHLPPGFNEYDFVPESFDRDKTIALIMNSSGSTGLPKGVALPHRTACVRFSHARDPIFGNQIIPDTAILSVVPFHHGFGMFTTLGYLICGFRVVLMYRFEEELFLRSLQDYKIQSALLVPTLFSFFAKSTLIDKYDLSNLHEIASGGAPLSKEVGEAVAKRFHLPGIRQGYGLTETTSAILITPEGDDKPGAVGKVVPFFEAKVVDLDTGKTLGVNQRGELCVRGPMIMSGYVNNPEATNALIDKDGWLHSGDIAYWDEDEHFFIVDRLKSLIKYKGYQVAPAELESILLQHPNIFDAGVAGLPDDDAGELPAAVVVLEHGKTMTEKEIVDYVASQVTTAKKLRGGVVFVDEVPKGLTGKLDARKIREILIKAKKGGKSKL

**Q.** Which “activity change, negative = inhibition” value does the source give for `O=C(CSc1nnc(CNC(=O)c2ccccc2)n1-c1ccc(F)cc1)Nc1ccccc1F` here?
**A.** -5.85%

**Q.** With `CN(C(=O)COC(=O)c1ccc(Br)o1)c1c(N)n(Cc2ccccc2)c(=O)[nH]c1=O` as the compound, how does the “activity change, negative = inhibition” value read?
**A.** -17%

**Q.** `CCNC(=O)c1cnn(-c2ccccc2)c1-c1ccccc1` was tested. Which “activity change, negative = inhibition” value did it give?
**A.** -2.26%

**Q.** With `CN1CCN(CC(=O)Nc2cccc([N+](=O)[O-])c2)CC1` as the compound, how does the “activity change, negative = inhibition” value read?
**A.** 1.74%

**Q.** For `COc1ccc(CNC(=O)Cc2ccc(-c3ccccc3)cc2)cc1OC`, which “activity change, negative = inhibition” value is on record?
**A.** -1.07%

**Q.** With `O=C(Nc1cc(Cl)cc(Cl)c1)c1ccc2c(c1)N(Cc1cccc(Cl)c1)C(=O)c1ccccc1S2=O` (stereo unspecified) as the compound, how does the “activity change, negative = inhibition” value read?
**A.** -1.73%

**Q.** With `CNC(=O)c1csc(-c2ccccc2)n1` as the compound, how does the “activity change, negative = inhibition” value read?
**A.** -4.97%

**Q.** With `Cn1c(CNC(=O)c2ccccc2F)nnc1SCc1ccc(F)cc1` as the compound, how does the “activity change, negative = inhibition” value read?
**A.** -0.364%

**Q.** Which Potency does the source give for `Cn1c(Nc2cccc(Cl)c2)nc2ccccc21` here?
**A.** 26.9 µM (active)

**Q.** With `CCc1ccc(N2C(=O)CN(S(=O)(=O)CC)CC2(C)C(=O)NC2CCCCC2)cc1` (stereo unspecified) as the compound, how does the “activity change, negative = inhibition” value read?
**A.** -6.49%

**Q.** For `Cc1ccc(-c2nn3c(=O)cc(CN4CCN(S(=O)(=O)c5ccc(Cl)cc5)CC4)nc3s2)cc1`, which “activity change, negative = inhibition” value is on record?
**A.** -1.26%

**Q.** `Cc1nnc(N2CCC(C(=O)Nc3ccc(F)cc3)CC2)c2nn(-c3ccc(Cl)cc3)c(C)c12` was tested. Which “activity change, negative = inhibition” value did it give?
**A.** 0.139%

**Q.** Which “activity change, negative = inhibition” value does the source give for `CCOC(=O)N1CCc2c(sc3c2c(=O)n(-c2ccc(CC)cc2)c(=O)n3C)C1` here?
**A.** 0.141%

**Q.** For `Cc1cccc(-n2ncc(C(=O)N3CCC(C)CC3)c2C2CCN(C(=O)OC(C)(C)C)CC2)c1`, which “activity change, negative = inhibition” value is on record?
**A.** -2.75%

**Q.** Which Potency does the source give for `N#Cc1nc(Cc2ccccc2)oc1NCCc1ccccc1` here?
**A.** 16.9 µM (active)

**Q.** For `O=C(Nc1ccc(N2CCOCC2)cc1)c1ccc(-c2ccccc2[N+](=O)[O-])o1`, which Potency is on record?
**A.** 3.38 µM (active)

**Q.** How did the “activity change, negative = inhibition” value turn out when `COc1cc(OC)cc(C(=O)NCCc2csc3nc(-c4ccccc4F)nn23)c1` was run?
**A.** -7.94%

**Q.** How did the “activity change, negative = inhibition” value turn out when `Cc1cccc(N2CCN(C(=O)c3cnc(N4CCCC4)nc3C)CC2)c1C` was run?
**A.** 2.04%

**Q.** With `O=C(c1cc2cc(Br)cc(Br)c2oc1=O)N1CCOCC1` as the compound, how does the “activity change, negative = inhibition” value read?
**A.** 0.0137%

**Q.** For `Cc1ccc(Nc2nc(N)nc(CSc3nnc(C)s3)n2)cc1`, which Potency is on record?
**A.** 10.7 µM (active)

**Q.** How did the “activity change, negative = inhibition” value turn out when `COc1ccc(Cl)cc1NC(=O)CSc1nc2ccccc2c2nc(-c3ccccc3)nn12` was run?
**A.** -0.248%

**Q.** For `COc1cc2sc(C)nc2cc1C`, which “activity change, negative = inhibition” value is on record?
**A.** -2.95%

**Q.** How did the “activity change, negative = inhibition” value turn out when `CC(Sc1nncn1C)C(=O)Nc1ccccc1-c1ccccc1` (stereo unspecified) was run?
**A.** 1.84%

**Q.** How did the “activity change, negative = inhibition” value turn out when `O=S(=O)(NC1CC1)c1ccc(F)c(F)c1` was run?
**A.** -2.04%

**Q.** `COc1cccc(C(=O)NC(=O)Nc2ccc(-c3cc(C(F)(F)F)nn3-c3ccccc3)cc2)c1` was tested. Which “activity change, negative = inhibition” value did it give?
**A.** -3.37%

**Q.** `O=C1OC(C(=O)Nc2cccc(Br)c2)Cc2ccccc21` (stereo unspecified) was tested. Which “activity change, negative = inhibition” value did it give?
**A.** -0.169%

**Q.** For `O=C(N/N=C/c1cccc(OCc2ccccc2)c1)c1ccc(Br)o1`, which Potency is on record?
**A.** 21.3 µM (active)

**Q.** How did the “activity change, negative = inhibition” value turn out when `CCOC(=O)c1c(NC(=O)c2cc(CC)on2)sc(C(C)=O)c1C` was run?
**A.** 0.398%

**Q.** With `CCCCCn1c(CCCNC(=O)c2ccccc2OC)nc2ccccc21` as the compound, how does the “activity change, negative = inhibition” value read?
**A.** 4.7%

**Q.** `Cc1ccc(SCCC(=O)Nc2cc(C)on2)cc1` was tested. Which “activity change, negative = inhibition” value did it give?
**A.** -1.52%

**Q.** With `CCN(C(=O)CSc1nnc2ccccn12)C1CCS(=O)(=O)C1` (stereo unspecified) as the compound, how does the “activity change, negative = inhibition” value read?
**A.** 0.52%

**Q.** Which “activity change, negative = inhibition” value does the source give for `CCOC(=O)c1cn(Cc2cccc(C)c2)nn1` here?
**A.** 2.45%

**Q.** Which Potency does the source give for `FC(F)(F)c1ccnc(Oc2ccc(C3=NCCS3)cc2)c1` here?
**A.** 3.38 µM (active)

**Q.** Which “activity change, negative = inhibition” value does the source give for `CCOC(=O)c1c(NC(=O)c2ccc(S(=O)(=O)N(CC)CC)cc2)sc2c1CCCCC2` here?
**A.** -3.1%

**Q.** `O=C(CN1CCCCCC1)Nc1ccc(Br)cc1Br` was tested. Which Potency did it give?
**A.** 16.9 µM (active)

**Q.** How did the “activity change, negative = inhibition” value turn out when `Cc1ccnc(N2C(=O)c3ccc([N+](=O)[O-])cc3C2=O)c1` was run?
**A.** -0.44%

**Q.** With `COc1ccc(N=Cc2c(O)[nH]c3ccccc23)cc1OC` as the compound, how does the Potency read?
**A.** 15.1 µM (active)

**Q.** How did the Potency turn out when `Oc1ccc2ccccc2c1C=Nc1ccccc1` was run?
**A.** 16.9 µM (active)

**Q.** With `O=C(CSc1ncn[nH]1)NCc1ccc2c(c1)OCO2` as the compound, how does the “activity change, negative = inhibition” value read?
**A.** 1.02%

**Q.** Which “activity change, negative = inhibition” value does the source give for `COCCN(C(=O)CCC(=O)Nc1ccccn1)C(C(=O)NCCC(C)C)c1ccc(OC)cc1` (stereo unspecified) here?
**A.** -1.3%

**Q.** For `CCOC(=O)Cc1csc(NC(=O)CSc2nc(C)cc(=O)[nH]2)n1`, which “activity change, negative = inhibition” value is on record?
**A.** -11%

**Q.** `Cc1noc(C)c1COc1ccc2ccc(=O)oc2c1` was tested. Which “activity change, negative = inhibition” value did it give?
**A.** 0.0642%

**Q.** How did the “activity change, negative = inhibition” value turn out when `COc1ccc(CNC(=O)C(=O)N2CCC3(CC2)OCCN3S(=O)(=O)c2ccc(C)cc2)cc1` was run?
**A.** -1.75%

**Q.** For `CCOc1ccc(-c2nonc2NC(=O)c2oc3ccc(CC)cc3c2C)cc1`, which “activity change, negative = inhibition” value is on record?
**A.** -1.22%

**Q.** Which “activity change, negative = inhibition” value does the source give for `CC(=O)NCCC(=O)Nc1nc(C)c(Cc2ccc3c(c2)OCO3)s1` here?
**A.** -13.8%

**Q.** How did the “activity change, negative = inhibition” value turn out when `O=C1C2C3C=CC(C3)C2C(=O)N1c1ccc(S(=O)(=O)Nc2nccs2)cc1` (stereo unspecified) was run?
**A.** 0.747%

**Q.** `COc1ccccc1N1CCN(C(=O)CSc2nnc(-c3ccoc3C)o2)CC1` was tested. Which “activity change, negative = inhibition” value did it give?
**A.** -1.48%

**Q.** For `COC(=O)c1cc(OC)ccc1-c1ccc(OC)cc1`, which “activity change, negative = inhibition” value is on record?
**A.** 0.668%

**Q.** `Cc1cccc(OCC(=O)Nc2ccc(C(=O)O)cc2NC(=O)COc2cccc(C)c2)c1` was tested. Which “activity change, negative = inhibition” value did it give?
**A.** 0.888%

**Q.** How did the “activity change, negative = inhibition” value turn out when `CCCc1nc2ccccc2c(=O)n1NC(=O)c1c(O)c2ccccc2[nH]c1=O` was run?
**A.** -1.3%

**Q.** For `COc1ccc(CNC(=O)CCc2c(C)nn(-c3ccc(N4CCCC4)nn3)c2C)cc1`, which “activity change, negative = inhibition” value is on record?
**A.** 3.1%

**Q.** For `C/C(N)=C(/C#N)C(=O)COC(=O)C1CCN(C(=O)c2ccc(Cl)cc2)CC1`, which “activity change, negative = inhibition” value is on record?
**A.** -1.2%

**Q.** How did the “activity change, negative = inhibition” value turn out when `Cc1ccccc1C(=O)Nc1sc2c(c1C(=O)N1CCC(C)CC1)CCCC2` was run?
**A.** -1.02%

**Q.** How did the “activity change, negative = inhibition” value turn out when `Cc1c(Cl)cccc1NC(=O)N1CCN(C(=O)c2nsc3ccccc23)CC1` was run?
**A.** 1.68%

**Q.** For `NC(=O)CC[C@@H]1NC(=O)[C@@H]2CCCN2C(=O)c2cc([N+](=O)[O-])cc(F)c2NCCC[C@@H](C(N)=O)NC1=O`, which “activity change, negative = inhibition” value is on record?
**A.** -0.328%

**Q.** With `O=C1Nc2cc(C(=O)N3CCC(N4CCCCC4)CC3)ccc2S/C1=C\c1ccccc1` as the compound, how does the “activity change, negative = inhibition” value read?
**A.** -1.4%

**Q.** How did the “activity change, negative = inhibition” value turn out when `CC(C)(C)c1nc2ccccc2c(=O)n1N1C(=O)c2ccccc2C1=O` was run?
**A.** 3.69%

**Q.** `Cc1cc(Cl)ccc1OCCCC(=O)NCc1ccncc1` was tested. Which “activity change, negative = inhibition” value did it give?
**A.** -4.06%

**Q.** How did the “activity change, negative = inhibition” value turn out when `Cc1ccc(C)c(Nc2nnc(-c3ccc(C)c(S(=O)(=O)N4CCCCC4)c3)c3ccccc23)c1` was run?
**A.** -1.33%

**Q.** How did the Potency turn out when `CCC(Sc1nncn1C)C(=O)Nc1nnc(-c2ccc(Cl)cc2)s1` (stereo unspecified) was run?
**A.** 15.1 µM (active)

**Q.** For `Cc1cc(C)cc(NC(=O)CN2C(=O)c3ccccc3C2=O)c1`, which “activity change, negative = inhibition” value is on record?
**A.** -1.43%

**Q.** With `Cn1c(=O)c(=O)n(C)c2cc(NC(=O)c3ccccc3Br)ccc21` as the compound, how does the “activity change, negative = inhibition” value read?
**A.** 4.88%

**Q.** `CCS(=O)(=O)N1Cc2ccccc2CC1C(=O)Nc1ccc(OC)cc1OC` (stereo unspecified) was tested. Which “activity change, negative = inhibition” value did it give?
**A.** 3.71%

**Q.** How did the “activity change, negative = inhibition” value turn out when `CCc1ccccc1NC(=O)N1CCC2(CC1)Oc1ccccc1C(=O)N2Cc1ccccc1F` was run?
**A.** -10.7%

**Q.** How did the Potency turn out when `OCCCN1c2ccccc2Nc2nnc(-c3ccccc3)cc21` was run?
**A.** 1.9 µM (active)

**Q.** `CC1=NN(C(=O)CCCc2ccccc2)C(O)(C(F)(F)F)C1` (stereo unspecified) was tested. Which “activity change, negative = inhibition” value did it give?
**A.** 4.59%
